In PubChem BioAssay (EPA / NIEHS):
“And” between values parts separate entries of the source, which are not always exact repeats. Equal values may be shown once. The source holds several records for some structures; these can differ, active in one and inactive in another. The source made the active and inactive calls. Rule for the calls: active = hit-call score of the fitted dose curve at least 0.9, where 1 is the maximum; inactive = score below 0.9.

experiment: CCTE_Shafer_MEA_dev_per_network_spike_spike_percent: CCTE's Neural Network Formation Assay for Percent of Spikes in a Network Spike, Shafer Lab (AID 2284054)
Method in brief: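 Developing networks of rat cortical neurons are dosed at day 0 and recorded extracellularly four times up to day 12. The endpoint is the area under the curve of percent spikes in network spikes, fitted in the negative direction relative to DMSO.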

**Q.** Which AC50 does the source give for C=C(C)C(=O)[O][Sn]([CH2]CCC)([CH2]CCC)[CH2]CCC here?
**A.** 1.98 µM (active)

**Q.** With CCC(=O)C(CC(C)N(C)C)(c1ccccc1)c1ccccc1 (stereo unspecified) as the compound, how does the AC50 read?
**A.** 7.25 µM (active)

**Q.** With ClC1(Cl)C2(Cl)C3(Cl)C4(Cl)C(Cl)(Cl)C5(Cl)C3(Cl)C1(Cl)C5(Cl)C24Cl (stereo unspecified) as the compound, how does the AC50 read?
**A.** 2.32 µM (active)

**Q.** For O=C(O)C(F)(F)C(F)(F)C(F)(F)C(F)(F)C(F)(F)C(F)(F)F, which outcome is on record?
**A.** inactive

**Q.** For COP(=O)(OC)O/C(=C\Cl)c1cc(Cl)c(Cl)cc1Cl, which outcome is on record?
**A.** inactive

**Q.** Which outcome does the source give for O=C(O)C(F)(F)C(F)(F)C(F)(F)C(F)(F)C(F)(F)C(F)(F)C(F)(F)C(F)(F)C(F)(F)C(F)(F)F here?
**A.** inactive

**Q.** With Cn1sc(Cl)cc1=O as the compound, how does the AC50 read?
**A.** 7.62 µM (active)

**Q.** Which AC50 does the source give for CC(=O)[O][Hg][c]1ccccc1 here?
**A.** 0.0173 µM (active)

**Q.** For CC(C)(C)c1cc(O)ccc1O, which AC50 is on record?
**A.** 5.23 µM (active)

**Q.** Which AC50 does the source give for CCOP(=S)(OCC)Oc1nc(Cl)c(Cl)cc1Cl here?
**A.** 23.4 µM (active) and 20.2 µM (active)

**Q.** What about the outcome of the same compound?
**A.** inactive
